Broadly, the AC50 is the concentration at which the activity in the assay is half-maximal.

Data on 6 compounds can be found in PubChem BioAssay (EPA / NIEHS).

SMILES strings stand for the structures. Active and inactive are the calls of the source. How the source made its calls: active means hit-call score of the fitted dose curve at least 0.9, where 1 is the maximum; inactive means score below 0.9.

Common to all, as to details: mRNA level, 48 h; actives raise or lower the signal
Read-out in test [1]: Heat shock 70 kDa protein 1 (HSPA1A), gene 3303
Briefly: LTEA_HepaRG_HSPA1A: Life Technologies and Expression Analysis (LTEA) Assay for Heat shock 70 kDa protein 1 (HSPA1A) using HepaRG (AID 2283502). A digest of the protocol: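 HSPA1A induction in human HepaRG liver cells is measured after 48 h of chemical treatment (100 uM maximum, 0.5% DMSO vehicle). Expression comes from qRT-PCR normalized to endogenous controls.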

Read-out in test [2]: Hypoxia-inducible factor 1-alpha (Homo sapiens) (UniProt Q16665)
Briefly: LTEA_HepaRG_HIF1A: Life Technologies and Expression Analysis (LTEA) Assay for Hypoxia-inducible factor 1 (HIF1A) Trancription factor using HepaRG (AID 2283503). A digest of the protocol: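 HepaRG, 48 h exposure, 8-pt half-log series from 100 uM, 0.5% DMSO vehicle, duplicates. Readout: HIF1A transcript by qRT-PCR (Fluidigm array), housekeeping-normalised. Bidirectional curve fit vs DMSO baseline.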

Read-out in test [3]: 3-Hydroxy-3-Methylglutaryl-CoA Synthase 2 (HMGCS2), HMGCS2 (gene 3158)
Nature of the test: LTEA_HepaRG_HMGCS2: Life Technologies and Expression Analysis (LTEA) Assay for 3-Hydroxy-3-Methylglutaryl-CoA Synthase 2 (HMGCS2) using HepaRG (AID 2283504). A digest of the protocol: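 HepaRG, plated 48 h then switched to serum-free induction media; cmpd 8-pt, max 100 uM, 1/2-log, 0.5% DMSO, n=2, 48 h. HMGCS2 mRNA by Fluidigm TaqMan qRT-PCR, ACTB/GAPDH/POLR2A norm; bidirectional fit vs DMSO.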

Read-out in another test: HGF (gene 3082)
Briefly: LTEA_HepaRG_HGF: Life Technologies and Expression Analysis (LTEA) Assay for Hepatocyte Growth Facto (HGF) using HepaRG (AID 2283505). In a few lines: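 Read-out is HGF transcript level by qRT-PCR, normalized to three housekeeping genes, fitted bidirectionally against 0.5% DMSO vehicle. Human HepaRG cells received test chemicals for 48 h at up to 100 uM.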

Read-out in test [4]: Insulin Like Growth Factor 1 (IGF1), IGF1 (gene 3479)
Briefly: LTEA_HepaRG_IGF1: Life Technologies and Expression Analysis (LTEA) Assay for Insulin Like Growth Factor 1 (IGF1) using HepaRG (AID 2283506). In a few lines: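 Using human HepaRG liver cells, IGF1 transcript induction or suppression is measured 48 h after dosing across eight concentrations capped at 100 uM. Values derive from bidirectional concentration-response fitting with DMSO as baseline.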

Read-out in test [5]: Intercellular Adhesion Molecule 1 (ICAM1), ICAM1 (gene 3383)
Nature of the test: LTEA_HepaRG_ICAM1: Life Technologies and Expression Analysis (LTEA) Assay for Intercellular Adhesion Molecule 1 (ICAM1) using HepaRG (AID 2283507). In a few lines: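 Readout is qRT-PCR mRNA level, normalized to three housekeeping genes and fitted bidirectionally against 0.5% DMSO vehicle. Human HepaRG cultures received compound for 48 h, top concentration 100 uM with half-log dilutions.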

Read-out in test [6]: Interleukin 6 (IL6), IL6 (gene 3569)
Nature of the test: LTEA_HepaRG_IL6: Life Technologies and Expression Analysis (LTEA) Assay for Interleukin 6 (IL6) using HepaRG (AID 2283509). A digest of the protocol:
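HepaRG, ~100,000 cells/well, 48 h pre-culture; serum-free induction medium; cmpd 8-pt half-log from 100 uM, 0.5% DMSO, duplicate, 48 h. Lysis in RLT, TaqMan qRT-PCR; gain or loss vs DMSO.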

Read-out in test [7]: Interleukin 6 Receptor (IL6R), IL6R (gene 3570)
Nature of the test: LTEA_HepaRG_IL6R: Life Technologies and Expression Analysis (LTEA) Assay for Interleukin 6 Receptor (IL6R) using HepaRG (AID 2283510).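 On AC50: TaqMan qRT-PCR signal normalized to ACTB GAPDH and POLR2A housekeeping genes.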 In a few lines:
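Concentration-response in human liver HepaRG cells: eight concentrations from 100 uM downward by half-logs, 48 h exposure, 0.5% DMSO vehicle. IL6R mRNA change measured by qRT-PCR and fitted in both directions relative to vehicle.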

Read-out in test [8]: Potassium channel subfamily K member 1 (KCNK1), KCNK1 (gene 3775)
Briefly: LTEA_HepaRG_KCNK1: Life Technologies and Expression Analysis (LTEA) Assay for Potassium channel subfamily K member 1 (KCNK1) using HepaRG (AID 2283511). A digest of the protocol: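 Gain or loss of KCNK1 mRNA is the read-out, quantified by qRT-PCR against three housekeeping genes after 48 h chemical treatment of human HepaRG liver cells. Concentrations ran from 100 uM downward in half-log steps, vehicle 0.5% DMSO.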

Read-out in test [9]: Keratin 19 (KRT19), KRT19 (gene 3880)
Nature of the test: LTEA_HepaRG_KRT19: Life Technologies and Expression Analysis (LTEA) Assay for Keratin 19 (KRT19) using HepaRG (AID 2283512). In a few lines: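 KRT19 transcript levels, measured by Fluidigm qRT-PCR against three housekeeping genes, are fitted for gain or loss of signal relative to DMSO. Human HepaRG cells receive test chemicals (top 100 uM, half-log steps, 0.5% DMSO) for 48 hours.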

Read-out in test [10]: Lipase C (LIPC), LIPC (gene 3990)
Briefly: LTEA_HepaRG_LIPC: Life Technologies and Expression Analysis (LTEA) Assay for Lipase C (LIPC) using HepaRG (AID 2283514). A digest of the protocol:
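Read-out is LIPC transcript level by TaqMan qRT-PCR, normalized to three housekeeping genes, after 48 h chemical treatment of human HepaRG liver cells. Curves span eight concentrations topping at 100 uM; activity in either direction scored relative to 0.5% DMSO.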

Read-out in test [11]: Lipoprotein lipase (LPL), LPL (gene 4023)
Briefly: LTEA_HepaRG_LPL: Life Technologies and Expression Analysis (LTEA) Assay for Lipoprotein lipase (LPL) using HepaRG (AID 2283515). A digest of the protocol:
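Read-out is LPL transcript level by qRT-PCR, normalized to three housekeeping genes and fitted bidirectionally against the DMSO control. Human HepaRG cells received chemicals for 48 h at up to 100 uM.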

Read-out in test [12]: MicroRNA 122 (MIR122), gene 406906
Nature of the test: LTEA_HepaRG_MIR122: Life Technologies and Expression Analysis (LTEA) Assay for MicroRNA 122 (MIR122) using HepaRG (AID 2283516). Further: the transcript read is the microRNA miR-122. In a few lines:
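HepaRG, 48 h exposure, 8-pt half-log from 100 uM, 0.5% DMSO; TaqMan qRT-PCR; bidirectional fit vs DMSO.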

Read-out in test [13]: matrix metalloproteinase-10 (MMP10), MMP10 (gene 4319)
Briefly: LTEA_HepaRG_MMP10: Life Technologies and Expression Analysis (LTEA) Assay for matrix metalloproteinase-10 (MMP10) using HepaRG (AID 2283517). In a few lines: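 Gain or loss of MMP10 mRNA is fitted relative to the 0.5% DMSO vehicle. The human hepatic line HepaRG receives a 48-hour serum-free exposure, in duplicate, with a maximum concentration of 100 uM.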

Read-out in test [14]: matrix metalloproteinase-3 (MMP3), MMP3 (gene 4314)
Nature of the test: LTEA_HepaRG_MMP3: Life Technologies and Expression Analysis (LTEA) Assay for matrix metalloproteinase-3 (MMP3) using HepaRG (AID 2283519). A digest of the protocol:
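HepaRG, human; 48 h dosing, 8 conc. (max 100 uM, half-log), duplicate, 0.5% DMSO. Readout: MMP3 transcript by Fluidigm TaqMan qRT-PCR, ACTB/GAPDH/POLR2A-normalised. Gain or loss fitted vs DMSO.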

Read-out in test [15]: Paternally Expressed 10 (PEG10), PEG10 (gene 23089)
Nature of the test: LTEA_HepaRG_PEG10: Life Technologies and Expression Analysis (LTEA) Assay for Paternally Expressed 10 (PEG10) using HepaRG (AID 2283520).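 On AC50: PEG10 transcript by qRT-PCR normalised to ACTB GAPDH and POLR2A.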 In a few lines: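 Chemicals tested on HepaRG cells for 48 h, highest concentration 100 uM. PEG10 expression assessed by qRT-PCR relative to DMSO control.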

Read-out in test [16]: Nuclear factor NF-kappa-B p105 subunit (Homo sapiens) (UniProt P19838)
Briefly: LTEA_HepaRG_NFKB1: Life Technologies and Expression Analysis (LTEA) Assay for Nuclear Factor Kappa B Subunit 1 (NFKB1) using HepaRG (AID 2283521). A digest of the protocol:
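Differentiated human HepaRG cells were exposed for 48 h in serum-free induction medium to eight concentrations (top 100 uM, half-log steps, 0.5% DMSO), in duplicate. NFKB1 mRNA was measured by TaqMan qRT-PCR, normalized to ACTB/GAPDH/POLR2A, and fitted bidirectionally against DMSO.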

Read-out in test [17]: JUN Transcription Factor, JUN (gene 3725)
Nature of the test: LTEA_HepaRG_JUN: Life Technologies and Expression Analysis (LTEA) Assay for JUN Transcription Factor using HepaRG (AID 2283513). A digest of the protocol:
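Human HepaRG liver cells receive test chemicals in 0.5% DMSO for 48 h across an eight-point range topping at 100 uM. Expression changes in JUN are scored in both directions against the DMSO vehicle.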

Read-out in another test: MYC, MYC (gene 4609)
Nature of the test: LTEA_HepaRG_MYC: Life Technologies and Expression Analysis (LTEA) Assay for MYC using HepaRG (AID 2283518). In a few lines: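 HepaRG, ~100,000 cells/well, collagen I; 48 h plating; serum-free induction medium; 48 h dosing, duplicate, 100 uM top, half-log, 0.5% DMSO; total RNA → qRT-PCR MYC; gain/loss fit vs DMSO.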

Sequence of Hypoxia-inducible factor 1-alpha (Homo sapiens) (Q16665 whole entry, looked up): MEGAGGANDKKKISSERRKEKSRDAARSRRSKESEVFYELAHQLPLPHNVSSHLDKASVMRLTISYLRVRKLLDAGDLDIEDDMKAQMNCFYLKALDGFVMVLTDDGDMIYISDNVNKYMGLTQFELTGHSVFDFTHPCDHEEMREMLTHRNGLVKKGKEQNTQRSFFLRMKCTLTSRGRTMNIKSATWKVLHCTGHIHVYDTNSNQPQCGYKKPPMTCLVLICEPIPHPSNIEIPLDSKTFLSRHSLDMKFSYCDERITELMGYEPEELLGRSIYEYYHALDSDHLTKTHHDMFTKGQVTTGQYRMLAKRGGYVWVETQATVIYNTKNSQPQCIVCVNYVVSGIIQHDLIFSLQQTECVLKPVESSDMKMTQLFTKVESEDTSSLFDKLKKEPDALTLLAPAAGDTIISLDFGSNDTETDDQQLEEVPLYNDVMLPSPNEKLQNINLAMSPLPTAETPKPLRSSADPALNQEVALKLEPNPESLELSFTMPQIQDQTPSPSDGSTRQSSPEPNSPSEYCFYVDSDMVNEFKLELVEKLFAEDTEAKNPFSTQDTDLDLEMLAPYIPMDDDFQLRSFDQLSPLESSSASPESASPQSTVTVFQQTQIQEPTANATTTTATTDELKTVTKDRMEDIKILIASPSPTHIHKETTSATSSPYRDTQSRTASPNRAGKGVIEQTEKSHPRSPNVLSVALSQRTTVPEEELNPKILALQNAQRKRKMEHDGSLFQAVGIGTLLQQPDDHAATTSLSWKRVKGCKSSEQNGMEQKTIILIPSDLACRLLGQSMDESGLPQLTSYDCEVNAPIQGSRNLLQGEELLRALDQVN
Sequence of Nuclear factor NF-kappa-B p105 subunit (Homo sapiens) (P19838 whole entry, looked up): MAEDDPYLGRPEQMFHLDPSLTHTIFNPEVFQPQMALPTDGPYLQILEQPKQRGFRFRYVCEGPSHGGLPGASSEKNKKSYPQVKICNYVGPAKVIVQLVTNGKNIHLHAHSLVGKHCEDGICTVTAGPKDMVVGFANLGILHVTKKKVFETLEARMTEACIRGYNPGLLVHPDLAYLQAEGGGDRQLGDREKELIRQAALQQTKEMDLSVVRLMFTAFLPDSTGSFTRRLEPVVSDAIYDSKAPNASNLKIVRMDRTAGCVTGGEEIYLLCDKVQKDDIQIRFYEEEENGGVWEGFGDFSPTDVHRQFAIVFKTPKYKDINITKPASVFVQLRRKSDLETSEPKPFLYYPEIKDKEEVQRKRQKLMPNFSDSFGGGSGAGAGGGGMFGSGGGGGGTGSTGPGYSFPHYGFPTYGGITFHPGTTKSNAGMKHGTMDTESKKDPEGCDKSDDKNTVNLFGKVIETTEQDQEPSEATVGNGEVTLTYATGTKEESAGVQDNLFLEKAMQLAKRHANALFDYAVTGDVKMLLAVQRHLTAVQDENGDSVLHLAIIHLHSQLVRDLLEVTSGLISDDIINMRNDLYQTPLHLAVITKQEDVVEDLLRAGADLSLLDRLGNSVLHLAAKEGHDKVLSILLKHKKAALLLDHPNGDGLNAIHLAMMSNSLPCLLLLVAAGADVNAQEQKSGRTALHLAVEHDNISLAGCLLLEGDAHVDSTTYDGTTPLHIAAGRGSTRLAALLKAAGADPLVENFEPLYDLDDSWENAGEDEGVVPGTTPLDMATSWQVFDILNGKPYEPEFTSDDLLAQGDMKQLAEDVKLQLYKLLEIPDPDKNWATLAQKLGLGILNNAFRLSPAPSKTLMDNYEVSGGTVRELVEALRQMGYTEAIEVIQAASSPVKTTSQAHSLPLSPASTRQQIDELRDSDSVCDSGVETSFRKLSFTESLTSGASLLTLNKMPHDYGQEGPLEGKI

As to `FC(F)C(F)(F)OCC(Cn1cncn1)c1ccc(Cl)cc1Cl` (configuration not stated), the AC50 in test [1] was 83.4 µM (active); in test [2], 76.4 µM (active); in [3] it was 39.5 µM (active); in the test with HGF (gene 3082), 87.2 µM (active); in test [4], 33.4 µM (active); in test [5], 31.9 µM (active). Further, the AC50 in [6] is 78.5 µM (active); in test [8], 66.8 µM (active); in [10], 49.8 µM (active); in test [11], 31.3 µM (active); in test [12], 59.2 µM (active); in test [13] it was 49.8 µM (active). For the same compound, in [14], the AC50 was 66.9 µM (active). For the same compound, the compound was classed as inactive in [7], in [9], in test [15] and in test [16].

Take `CCOP(=S)(OCC)Oc1ccc([N+](=O)[O-])cc1`: the call (in test [1]; in [2]; in [3]; with HGF (gene 3082); in [4]; in test [5]) was inactive. The result in test [6], in test [9], in test [10], in test [12], in test [13] and in test [14] was inactive. For the same compound, the result in [15] and in test [16] was inactive. The AC50 in test [7] was 1.48 µM (active).

As to `C[Si](Cn1cncn1)(c1ccc(F)cc1)c1ccc(F)cc1`, the call (in [1]; in [2]; in the test with HGF (gene 3082); in test [7]; in test [9]; in [17]) was inactive. For the same compound, in test [15], the call was inactive. Also, the AC50 was 47.6 µM (active) in [3]; 50 µM (active) in [4]; 81.1 µM (active) in [5]; 92.6 µM (active) in test [6]; 50 µM (active) in [8]; 26.7 µM (active) in test [10]. Further, the AC50 in test [11] was 50 µM (active); in [12], 61.4 µM (active); with MYC, MYC (gene 4609), 68.1 µM (active); in test [14], 11.6 µM (active).

For `CCOP(=O)(SC(C)CC)N1CCSC1=O` (configuration not stated), the call in [1], in test [2], in test [5], in test [6], in test [7] and in test [8] was inactive. Also, the outcome is “inactive” in [9]; “inactive” in [11]; “inactive” in [12]; “inactive” with MYC, MYC (gene 4609); “inactive” in test [14]. Also, the AC50 was 21.3 µM (active) in test [3], 21 µM (active) in test [4], 25.6 µM (active) in test [10] and 26.2 µM (active) in test [15].

As for `Cc1nn(-c2cc(NS(C)(=O)=O)c(Cl)cc2Cl)c(=O)n1C(F)F`, the compound was classed as inactive (in test [1]; in [2]; in test [3]; with HGF (gene 3082); in test [5]; in [6]). In addition, the outcome in test [7], in test [8], in [9], in test [10], in test [11] and in [12] was inactive. For the same compound, the result in [13], in test [14] and in [15] was inactive.

As for `CCc1cccc(C)c1N(C(=O)CCl)C(C)COC` (configuration not stated), the outcome (in test [1]; in test [2]; in test [3]; with HGF (gene 3082); in [5]; in test [6]) was inactive. Further, the compound was classed as inactive in [7], in test [8], in test [9], in test [17], in test [10] and in test [11]. In addition, the call in [12], in test [13], in test [14], in test [15] and in [16] was inactive. The concentration at half-maximal activity (AC50) in test [4] is 50 µM (active).
